Measurements: PubChem BioAssay AID489043 (National Center for Advancing Translational Sciences (NCATS), 2010)
Records with an inconclusive call do not appear. Calls of active or inactive are those of the source. The call rests on the fitted dose curve; in most records, active means well fitted activation curve with a large enough effect; inconclusive means small, poorly fitted or top-dose-only effect; inactive means flat fitted curve, though single readings scatter.

target: Relaxin receptor 2 (Homo sapiens) (UniProt Q8WXD0); assay: qHTS Assay for Agonists of the Relaxin Receptor RXFP1: RXFP2 Hit Validation; settings: HEK293 RXFP2 cAMP TR-FRET, 30 min; series mostly up to 115 µM; activation: at the top concentration; further: nearly all actives have a fitted effect of over 65% in size
Sequence (Q8WXD0 whole entry, looked up): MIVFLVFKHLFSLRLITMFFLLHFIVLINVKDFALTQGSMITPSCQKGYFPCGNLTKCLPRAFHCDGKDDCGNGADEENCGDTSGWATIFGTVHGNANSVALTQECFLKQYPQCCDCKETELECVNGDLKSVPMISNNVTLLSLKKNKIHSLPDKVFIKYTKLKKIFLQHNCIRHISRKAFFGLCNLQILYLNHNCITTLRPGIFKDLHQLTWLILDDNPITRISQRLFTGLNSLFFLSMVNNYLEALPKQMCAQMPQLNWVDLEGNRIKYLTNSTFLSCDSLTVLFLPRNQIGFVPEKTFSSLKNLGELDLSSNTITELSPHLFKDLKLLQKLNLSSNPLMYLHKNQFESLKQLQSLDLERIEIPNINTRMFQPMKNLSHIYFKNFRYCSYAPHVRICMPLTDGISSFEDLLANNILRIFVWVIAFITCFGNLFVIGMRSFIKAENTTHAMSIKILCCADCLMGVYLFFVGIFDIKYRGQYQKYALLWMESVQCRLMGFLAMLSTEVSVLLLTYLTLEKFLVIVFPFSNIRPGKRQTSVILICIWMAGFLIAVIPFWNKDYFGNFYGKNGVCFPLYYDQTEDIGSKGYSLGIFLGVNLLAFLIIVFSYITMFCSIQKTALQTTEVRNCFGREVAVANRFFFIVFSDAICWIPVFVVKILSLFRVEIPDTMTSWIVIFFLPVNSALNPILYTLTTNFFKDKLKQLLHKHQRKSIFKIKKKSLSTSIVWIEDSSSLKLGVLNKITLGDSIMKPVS
Summary of the method: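 Selectivity counter-assay for cAMP accumulation: RXFP2-HEK293 cells given compounds with Ro 20174 for 30 min at 37C, then lysed for TR-FRET cAMP detection. Data scaled to 29 nM porcine relaxin (100%); Hill-equation EC50.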
Potency means the concentration at half of the fitted maximal effect.

**Q.** `O=c1oc2cc(O)c(Cl)cc2c2ccccc12` was tested. Which Potency did it give?
**A.** 6.9 µM (active)

**Q.** `CCOC(=O)CNC(=O)CSc1nc2c(C)cccc2cc1CC` was tested. Which Potency did it give?
**A.** 19.4 µM (active)

**Q.** `Cc1ccc(C(=O)Nc2ccccc2C(N)=O)o1` was tested. Which “activation” value did it give?
**A.** -1.39% [at 125 µM] (inactive)

**Q.** `Cc1cc2nc3ccc(=[N+](C)C)cc-3sc2cc1N` was tested. Which “activation” value did it give?
**A.** -5.65% (inactive)

**Q.** `C=C(C)C(=O)Nc1cccc(C2=NOC3(C2)C[C@@H](C(N)=O)N(C(=O)c2ccc(Cl)cc2)C3)c1` (stereo partly specified) was tested. Which “activation” value did it give?
**A.** 3.65% (inactive)

**Q.** `Cc1nnc(Nc2ccc(S(N)(=O)=O)cc2)c2ccccc12` was tested. Which Potency did it give?
**A.** 34.6 µM (active)

**Q.** `C=CCNc1ncnc2c1ncn2C1OC(CO)C(O)C1O` (stereo unspecified) was tested. Which “activation” value did it give?
**A.** -17.7% (inactive)

**Q.** How did the “activation” value turn out when `CCN(CC)C(=O)c1cc(Cl)ccc1NC(=O)c1ccco1` was run?
**A.** -3.03% [at 125 µM] (inactive)

**Q.** How did the Potency turn out when `O=C(NC1CCCCCC1)c1cc2c(=O)n3ccccc3nc2s1` was run?
**A.** 38.9 µM (active)

**Q.** Which Potency does the source give for `CCc1ccc2n(-c3ccc(OC)cc3)c([S-])c(C(=O)Nc3cc(C)cc(C)c3)[n+]2c1` here?
**A.** 30.8 µM (active)

**Q.** For `Cn1c(N)c(C(=O)CSc2nn(-c3ccc(F)cc3)c(=S)s2)c(=O)n(C)c1=O`, which Potency is on record?
**A.** 21.8 µM (active)

**Q.** How did the Potency turn out when `C=C[C@@]1(C)CC(=O)[C@]2(O)[C@@]3(C)[C@@H](O)CCC(C)(C)[C@@H]3[C@H](O)[C@H](OC(C)=O)[C@@]2(C)O1` was run?
**A.** 0.0488 µM (active)

**Q.** With `CCOc1ccc2cc(C#N)c(SCC(=O)NC(C)CC)nc2c1` (stereo unspecified) as the compound, how does the Potency read?
**A.** 6.15 µM (active)

**Q.** For `CC1(C)Cc2c(sc3ncnc(NN)c23)CO1`, which “activation” value is on record?
**A.** 21.1% [at 44.7 µM] (inactive)

**Q.** With `Cc1ccnc(NS(=O)(=O)c2ccc(N3C(=O)c4ccccc4C3=O)cc2)n1` as the compound, how does the Potency read?
**A.** 18.8 µM (active)

**Q.** How did the Potency turn out when `Nc1ncnc2c1ncn2[C@@H]1O[C@H](COS(=O)(=O)O)[C@@H](O)[C@H]1O` was run?
**A.** 12.3 µM (active)

**Q.** How did the Potency turn out when `O=C(OCc1nc2ccsc2c(=O)[nH]1)c1cccc(S(=O)(=O)N2CCOCC2)c1` was run?
**A.** 34.6 µM (active)

**Q.** How did the “activation” value turn out when `CCn1c(=O)c2cc(C(=O)Nc3cccc(C(C)=O)c3)sc2c2ccccc21` was run?
**A.** 13.5% (inactive)

**Q.** For `Cc1ccc2cc(CN(C(=O)c3cccs3)c3ccccc3)c(=O)[nH]c2c1`, which “activation” value is on record?
**A.** 5.18% (inactive)

**Q.** Which Potency does the source give for `CC1(C)O[C@@H]2[C@H](O1)[C@@H](COS(=O)(=O)O)O[C@H]2n1cnc2c(N)ncnc21` here?
**A.** 6.15 µM (active)

**Q.** With `O=C(Nc1ccccc1C(=O)NCc1ccccc1)c1ccco1` as the compound, how does the “activation” value read?
**A.** 5.45% [at 125 µM] (inactive)

**Q.** `CCN(CC)S(=O)(=O)c1ccc(N2CCOCC2)c(NC(=O)c2cc([N+](=O)[O-])ccc2Cl)c1` was tested. Which “activation” value did it give?
**A.** 14% (inactive)

**Q.** With `CC(=O)Nc1c2c3c(cccc3n(C)c1=O)C(=O)c1ccccc1-2` as the compound, how does the “activation” value read?
**A.** 20.1% [at 44.7 µM] (inactive)

**Q.** For `CN(C)c1ccc(C(=S)N2CCN(S(=O)(=O)c3ccccc3)CC2)cc1`, which “activation” value is on record?
**A.** 7.33% (inactive)

**Q.** `O=C(Nc1ccccc1C(=O)NCCN1CCOCC1)c1ccco1` was tested. Which “activation” value did it give?
**A.** 4.33% [at 125 µM] (inactive)

**Q.** With `CCN(CC)S(=O)(=O)c1ccc2c(c1)N(CC(=O)NCc1ccccn1)C(=O)CO2` as the compound, how does the Potency read?
**A.** 34.6 µM (active)

**Q.** For `O=C(O)CCNc1ccc(NCCC(=O)O)c2c1C(=O)c1ccccc1C2=O`, which “activation” value is on record?
**A.** 1.48% (inactive)

**Q.** With `Cc1cc(NC(=O)c2ccccc2F)nc2c1c(=O)oc1ccccc12` as the compound, how does the Potency read?
**A.** 15.4 µM (active)

**Q.** How did the Potency turn out when `O=[N+]([O-])c1cccc(CSc2nnc3ccccn23)c1` was run?
**A.** 34.6 µM (active)

**Q.** Which Potency does the source give for `Cn1c(=O)c2c(ncn2CC(=O)NC2CCCCC2)n(C)c1=O` here?
**A.** 48.9 µM (active)

**Q.** `NS(=O)(=O)c1ccc(CCNC(=O)C2CCN(c3ncnc4c3nc3n4CCCCC3)CC2)cc1` was tested. Which Potency did it give?
**A.** 38.9 µM (active)
